We go through one compound from PubChem BioAssay (NCATS).

Results filed as inconclusive are left out. A call without a number means that no potency is given here. Calls of active or inactive are those of the source. Calls come from the whole dose curve; as a rule, active = well fitted inhibition curve with a large enough effect; inconclusive = small, poorly fitted or top-dose-only effect; inactive = flat fitted curve, though single readings scatter.

This assay relates to Zika virus NS2B-NS3 protease. Put plainly: Primary screen GU AMC qHTS for Zika virus inhibitors (AID 1347154). Note: nearly all actives have a fitted effect of over 70% in size. The essentials:
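Unlinked Zika NS2B hydrophilic domain/NS3 protease domain noncovalent complex (25 nM final) in 10 mM Tris-HCl pH 8.0, 0.01% Tween 20, with AMC peptide substrate. Fluorescence (ex 340, em 450 nm) change over 15 min, room temperature; percent inhibition fitted to 4-parameter Hill equation.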
A general note: qHTS replaces the single test concentration by a dilution series.

For `CCCCC[C@H](O)/C=C/[C@@H]1[C@H]2C/C(=C/CCCC(=O)O)C[C@H]2C[C@H]1O`, the Potency result is “inactive”.
